Assay results published in PubChem BioAssay AID1903 (Southern Research Specialized Biocontainment Screening …, 2009).
Values joined by “and” are separate entries in the source; they are usually repeats but may differ in a detail not shown here. Identical values can stand only once. In all, about 310,000 compounds went through this assay and about 1,200 (0.39%) were called active. The rule behind the calls is not given here. The list is a sample of the results. Entries with a potency or affinity are not part of this list.

target: Large T antigen (Simian virus 40) (UniProt P03070); experiment: SV40 large T antigen inhibitors, biochemical (AID 1903); settings: SV40 large T antigen ATPase/helicase inhibition assay; at 20 µM; hits give high values
Sequence (P03070 whole entry, looked up): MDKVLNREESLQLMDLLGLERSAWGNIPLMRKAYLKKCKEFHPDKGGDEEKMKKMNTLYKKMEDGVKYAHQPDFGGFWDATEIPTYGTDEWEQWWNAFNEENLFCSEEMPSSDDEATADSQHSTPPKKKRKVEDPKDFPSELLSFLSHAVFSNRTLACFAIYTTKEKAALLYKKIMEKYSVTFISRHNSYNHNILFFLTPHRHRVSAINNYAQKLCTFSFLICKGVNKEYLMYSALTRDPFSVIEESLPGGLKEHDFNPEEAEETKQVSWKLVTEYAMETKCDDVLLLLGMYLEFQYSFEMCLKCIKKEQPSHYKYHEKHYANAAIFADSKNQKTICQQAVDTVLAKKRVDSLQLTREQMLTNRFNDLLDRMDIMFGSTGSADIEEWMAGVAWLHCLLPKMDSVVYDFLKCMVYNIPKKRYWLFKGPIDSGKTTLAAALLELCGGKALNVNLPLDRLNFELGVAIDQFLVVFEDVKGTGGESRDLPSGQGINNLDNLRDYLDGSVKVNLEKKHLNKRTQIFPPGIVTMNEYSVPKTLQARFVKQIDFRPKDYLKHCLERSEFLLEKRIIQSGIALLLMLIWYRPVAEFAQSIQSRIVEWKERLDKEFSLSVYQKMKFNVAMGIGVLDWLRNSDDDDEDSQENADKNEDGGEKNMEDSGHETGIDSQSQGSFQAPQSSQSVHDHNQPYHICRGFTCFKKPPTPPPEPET

inhibition, inactive:
Cc1csc(Sc2ccc(S(=O)(=O)N3CCCC3)cn2)n1 10.9%
O=C(O)c1cc(-c2cccs2)nc2ccc(Br)cc12 15.7%
NC(=O)c1nsc(C(=O)N(c2ccc(F)cc2)C(C(=O)NCC2CCCO2)c2ccc3ncccc3c2)c1N (stereo unspecified) -0.08%
O=C(NC1CCSc2ccccc21)c1ccc(Cl)c(S(=O)(=O)N2CCOCC2)c1 (stereo unspecified) 9.03%
NS(=O)(=O)c1cccc(C(=O)NC2CCSc3ccccc32)c1 (stereo unspecified) -2.32%
COC(=O)C1=C(C)NC(=S)N(C(C)=O)C1c1ccc(OC)c(OC)c1 (stereo unspecified) 9.87%
COC(=O)Cc1c(C)c2ccc(OCC(=O)c3ccc(OC)c(OC)c3)cc2oc1=O 14.4%
Cc1csc(NC(=O)CS(=O)(=O)Cc2ccccc2)n1 0.95%
COc1cccc(NC(=O)c2cc([N+](=O)[O-])ccc2NC(=O)CNCC2CCCO2)c1 (stereo unspecified) 3.88%
Cn1c(SCC(=O)c2ccc(O)c(O)c2)nnc1-c1ccccc1 27.2%
O=C(CSc1nc2ccccc2n1CCc1ccccc1)NC1CC1 5.51%
Cc1cc(SCC(=O)c2ccc(O)c(O)c2)n2nc(C)c(-c3ccccc3)c2n1 31.3%
Cc1cc(C)nc(SCC(=O)c2ccc(O)c(O)c2)n1 35.3%
Cc1cc(SCC(=O)c2ccc(O)c(O)c2)nc2ccccc12 35.4%
O=C(CSc1nc2ccccc2n1CCc1ccccc1)N1CCOCC1 11.6%
Cc1cc(-c2nnc(CCC(=O)N(C)C(C)c3cccs3)o2)no1 (stereo unspecified) 22%
CCC(C)N(C(=O)COC(=O)COc1c(C)cc(C)cc1C)C1CCS(=O)(=O)C1 (stereo unspecified) 7.34%
COCC1CCN(C(=O)c2ccc3oc(Cc4ccc(Cl)cc4)nc3c2)C1 (stereo unspecified) 11.1%
Cc1sc2ncnc(Sc3ccccc3C(=O)Nc3ccc(C#N)cc3)c2c1C 9.82%
Cc1nn(-c2ccccc2)c(Cl)c1/C=N\NC(=O)c1cncc(Br)c1 22%
CC(=O)c1ccc(N2C(=O)NC3(CCCCC3)C2=O)cc1 3.35%
COc1cccc(-c2nc(CS(=O)(=O)CC(=O)Nc3cc(C)ccc3C)c(C)o2)c1 15.6% and 1.41%
CCN(CC)S(=O)(=O)c1ccc(N/N=C/c2ccc(O)cc2O)nc1 21.6%
Cc1cc(N/N=C/c2ccc(O)cc2)nc(NS(=O)(=O)c2ccccc2)n1 10.1%
Cc1nc(Cl)cc(N/N=C/c2ccc(O)cc2O)n1 24.5%
CCN(CC)S(=O)(=O)c1ccc(N/N=C/c2cccnc2)nc1 9.01%
COc1ccc(/C=N/Nc2cc(C)nc(NS(=O)(=O)c3ccc(C)cc3)n2)cc1 11.9%
COc1cccc(/C=N/Nc2cc(Cl)nc(C)n2)c1O 21%
COc1ccccc1C(=O)N/C(=C/c1cccc([N+](=O)[O-])c1)C(=O)Nc1cccc(C(=O)O)c1 -0.39%
O=C(O)CN1C(=O)c2ccc(Oc3ccc([N+](=O)[O-])cc3)cc2C1=O 7.08%
CCOCCCn1c(SCC(=O)Nc2ccc3[nH]c(=O)[nH]c3c2)nc2ccccc2c1=O 10.2%
O=C(Cc1c(Cl)cccc1Cl)N/N=C/c1cccnc1 17.8%
COc1cc(C(=O)CSc2nnc(-c3ccc(O)cc3)n2CC2CCCO2)ccc1NC(C)=O (stereo unspecified) 4.93%
COc1ccc(CCN2C(=O)NC(NS(=O)(=O)c3ccc(Cl)cc3)(C(F)(F)F)C2=O)cc1OC (stereo unspecified) 12.9%
O=C(COC(=O)C1COc2ccccc2O1)Nc1cccc(S(=O)(=O)N2CCCCC2)c1 (stereo unspecified) 11.3%
CN(c1ccc(C(=O)Nc2ccc3c(c2)OCO3)cc1)S(C)(=O)=O 14.1%
Cc1c(CC(=O)N2CCN(C(=O)C3COc4ccccc4O3)CC2)c(=O)oc2c(C)c(O)ccc12 (stereo unspecified) 24.4%
COc1ccc2c(C)c(CC(=O)N3CCN(C(=O)C4COc5ccccc5O4)CC3)c(=O)oc2c1C (stereo unspecified) 12%
Cc1cccn2c(=O)c3cc(C(=O)NC4CCCCC4)c(=N)n(Cc4ccccc4)c3nc12 5.16%
Cc1nc2sc3c(c2c(=O)o1)CCC3 9.19%
Cc1nc2sc3c(c2c2nc(-c4ccco4)nn12)CCCC3 14.8%
COc1ccc(C(=O)NCC(=O)OCc2ccccc2F)cc1 6.15%
O=C(COc1ccc(S(=O)(=O)N2CCOCC2)cc1)NCCCn1ccnc1 7.23%
COc1cccc(CNS(=O)(=O)c2c(C(=O)N3CCCCCC3)c(C)n(C)c2C)c1 2.83%
CC(C)CN(CC(C)C)C(=O)CN1C(=O)NC2(CCc3ccccc3C2)C1=O (stereo unspecified) 23.5%
N#Cc1c(N)sc2c1CCCCCC2 32%
N#Cc1c(N)sc(=S)c2c1CCCC2 29.3%
Cn1c(CNC(=O)c2ccc3c(c2)OCO3)nnc1SCC(=O)Nc1ccccc1Cl 10.7%
Nc1ccc(OCCc2ccccc2)cc1 30.9%
COc1ccc(Cc2c(N)nc(N)nc2N)cc1 -2.12%
CC(C)C1N=C2c3ccccc3N=C(SCC#N)N2C1=O (stereo unspecified) 6.69%
CC(C)C1N=C2c3ccccc3N=C(SCC(=O)NCCc3ccc(S(N)(=O)=O)cc3)N2C1=O (stereo unspecified) 1%
Cc1ccc(-c2nnc(SCC(=O)N3c4ccccc4NC(=O)C3(C)C)n2N)cc1 4.15%
CC(/C=C/c1ccccc1)=N/O 10.9%
CCOc1ccc(/C=C\C(C)=N\O)cc1 29.6%
COc1cc(/C=C/c2ccc(O)cc2)cc(OC)c1 11.3% and 1.99%
COc1cc(/C=C/C(=O)O)ccc1O 24.2%
O=Cc1ccc(O)c(O)c1 34.4%
Cc1ccc(/C=C/C(=O)c2ccccc2O)cc1 11.7%
Nc1cccc(/C=C/C(=O)O)c1 15.7%
O=C(/C=C/c1ccc(O)c(O)c1)NC(=O)c1ccccc1O 6.12%
Cc1nc2ccccc2c(=O)n1-c1ccc(NS(=O)(=O)c2ccccc2)cc1 -1.73%
NC(=O)C1CCN(C(=O)c2cccc3ccccc23)CC1 16.8%
CCOC(=O)CC1C(=O)NCCN1C(=O)c1ccc(Cl)cc1Cl (stereo unspecified) 3.58%
Fc1ccc(C2c3cccn3CCN2C(=S)Nc2cccc(F)c2)cc1 (stereo unspecified) 6.14%
Cn1c(=O)c(C(=O)CN2CCN(S(=O)(=O)c3ccccc3)CC2)c(N)n(Cc2ccccc2)c1=O 2.73%
COC(=O)C1C(=O)c2c([nH]c(C(=O)OC3CCCCC3)c2C)CC1C (stereo unspecified) 0.84%
O=C1OC(c2ccc3c(c2)OCO3)N(C(=O)c2ccc(Cl)c(Cl)c2)c2ccccc21 (stereo unspecified) 10.3%
CCCC(=O)N(c1ccc2oc(=O)sc2c1)S(=O)(=O)c1ccccc1 22.9%
COc1ccc(C(CNC(=O)COc2ccccc2)N2CCOCC2)cc1 (stereo unspecified) 5.3%
CCCc1cc(=O)[nH]c(SCCCCN2C(=O)c3ccccc3C2=O)n1 16.4%
CC(C)c1ccc(/C=C/C(=O)O)cc1 15.3%
O=C(/C=C/c1ccc(O)cc1)c1c(O)cc(O)cc1O 3.62%
CC(Nc1ccc2c(c1)OCCO2)C(=O)N1c2ccccc2CC1C (stereo unspecified) 16.6%
CC1Cc2ccccc2N1CC(=O)Nc1ccc(N2CCOCC2)cc1 (stereo unspecified) 27%
c1ccc(-c2ccc3c(c2)NC(C2Nc4cc(-c5ccccc5)ccc4O2)O3)cc1 (stereo unspecified) 19.8%
O=C1CCNc2ccc(-c3ccccc3)cc21 5.5%
Nc1cccc2c1C(=O)N(Cc1cccc(Cl)c1)C2=O 1.68%
O=C1c2ccccc2C(=O)N1Cc1cc(Cl)c(O)c([N+](=O)[O-])c1 6.24%
O=C(c1cccs1)N1CCCC(N2CCN(c3ccc(F)cc3)CC2)C1 (stereo unspecified) 7.59%
Cn1c(=O)n(Cc2ccccc2F)c2ccccc21 9.44%
NS(=O)(=O)c1ccc(N=Nc2ccc(O)c3ncccc23)cc1 13.3%
Nc1nc(O)c(N=Nc2ccc(S(N)(=O)=O)cc2)c(=O)[nH]1 -12.8%
COc1ccc2[nH]c(=O)c(CN(CCO)S(=O)(=O)c3ccc4c(c3)OCCO4)cc2c1 -3.52%
O=[N+]([O-])c1cc(Cl)c(O)c2ncccc12 14.7%
O=[N+]([O-])c1ccc(O)c2ncccc12 -8.5% and 12.1%
COCc1cc(SC2CCCCC2)nc(C)n1 10.5%
O=C(CSc1nc2[nH]ncc2c(=O)[nH]1)Nc1nccs1 12.6%
CCN(CC1CCCO1)C(=O)CCc1nnc(CCc2ccc(OC)cc2)o1 (stereo unspecified) 0.66%
O=C1CCC(=O)N1c1nc2nc(-c3ccccc3)cc(-c3ccccc3)n2n1 3.94%
COc1ccccc1N1CCN(C(=S)Nc2ccc(S(=O)(=O)N3CCOCC3)cc2)CC1 -0.03%
O=S(=O)(c1ccc(NC(=S)N2CCN(c3ccccc3F)CC2)cc1)N1CCOCC1 11.6%
CN1CCN(CC(=O)Nc2cc(S(=O)(=O)N3CCOCC3)ccc2Cl)CC1 8.7%
O=C(CN1CCN(c2ccc(O)cc2)CC1)Nc1cc(S(=O)(=O)N2CCCCC2)ccc1Cl 28.7%
Cc1ccc(S(=O)(=O)N2CCN(CC(=O)Nc3ccc(N4CCOCC4)cc3)CC2)cc1C 10.9%
CC(=O)N1CCN(CC(=O)Nc2cc(S(=O)(=O)N3CCOCC3)ccc2C)CC1 10.5%
